This is an account of results in PubChem BioAssay.

A short description of test [1]: resazurin metabolic signal in HepG2 cells – cell-based, resazurin fluorescence, 24 h, PK04 Diversity Set, profiling panel (AID 1172). Note: test concentration not given here. The note with it: HepG2 viability, higher = more signal. Background: Resazurin is reduced to fluorescent resorufin, in cell work by metabolically active cells.
The nature of test [2]: budding yeast growth changes without added modifier – OD600, strain BY4716, 24 h, basal condition, primary screen (AID 1173). The note with it: S. cerevisiae BY4716 growth, OD600, 24 h; higher = more signal, called active from +8 up or from −8 down.
Test [3] is described as follows: viability profiling in MM1S myeloma cells – cell-based, resazurin fluorescence, basal, 24 h, PK04 Diversity Set, profiling panel (AID 1174).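 Note: MM1S multiple myeloma cell line; test concentration not given here.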 The following applies: higher = more signal, called active from +8 up or from −8 down.
The target of test [4] is Dihydroorotate dehydrogenase (quinone), mitochondrial (Plasmodium falciparum (isolate 3D7)) (UniProt Q08210). Description: inhibition of P. falciparum DHODH – biochemical, C-terminal His tag, absorbance 600 nm, primary screen (AID 1175).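 Note: recombinant parasite enzyme with a five histidine tag at its C terminus; test concentration not given here.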 The note with it: PfDHODH enzyme, DCIP absorbance 600 nm; higher = more signal, called active from +8 up or from −8 down.
Chain of Dihydroorotate dehydrogenase (quinone), mitochondrial (Plasmodium falciparum (isolate 3D7)) (Q08210 whole entry, looked up): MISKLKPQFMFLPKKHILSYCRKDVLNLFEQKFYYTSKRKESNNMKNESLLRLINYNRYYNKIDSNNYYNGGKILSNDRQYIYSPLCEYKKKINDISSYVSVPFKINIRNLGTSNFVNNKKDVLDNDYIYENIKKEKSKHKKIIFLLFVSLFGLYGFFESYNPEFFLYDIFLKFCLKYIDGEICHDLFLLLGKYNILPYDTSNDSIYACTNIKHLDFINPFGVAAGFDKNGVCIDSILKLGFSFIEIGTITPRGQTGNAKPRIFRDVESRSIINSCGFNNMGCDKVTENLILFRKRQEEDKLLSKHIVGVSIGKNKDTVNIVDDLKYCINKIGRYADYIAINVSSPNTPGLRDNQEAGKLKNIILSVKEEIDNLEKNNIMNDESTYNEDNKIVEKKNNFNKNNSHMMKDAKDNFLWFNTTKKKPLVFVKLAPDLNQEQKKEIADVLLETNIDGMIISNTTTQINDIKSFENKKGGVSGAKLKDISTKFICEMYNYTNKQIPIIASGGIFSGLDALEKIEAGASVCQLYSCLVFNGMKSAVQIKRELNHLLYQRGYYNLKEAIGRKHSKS
Test [5] can be described thus: inhibition of PAO1 biofilm formation – strain PAO1, LB-PBS medium, absorbance 600 nm, primary screen (AID 1176). Note: test concentration not given here. The following applies: P. aeruginosa PAO1 growth/biofilm, A600, 12 h; higher = more signal.
The nature of test [6]: growth modulation of vineyard yeast isolate – strain RM11-1a, OD600, basal, 24 h, primary screen (AID 1177).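 Note: cultures grown under basal conditions with no added stressor; test concentration not given here.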 The following applies: S. cerevisiae RM11-1a growth, OD600, 24 h; higher = more signal, called active from +8 up or from −8 down.
A short description of test [7]: growth of efflux-deficient E. coli DRC39 – strain DRC39, OD650, 24 h, E. coli filamentation inducers, primary screen (AID 1178).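 Note: growth measured as culture turbidity by optical density at 650 nm; test concentration not given here.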 The following applies: E. coli DRC39 acrAB, higher = more signal, called active from +8 up or from −8 down.
Test [8] in a line: growth of efflux-deficient E. coli DRC39 – strain DRC39, OD650, 48 h, E. coli filamentation inducers, primary screen (AID 1179).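 Note: screen aims at cell division blockers that make cells filament.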 The note with it: E. coli DRC39 delta-acrAB growth, higher = more signal, called active from +8 up or from −8 down.
Test [9] in a line: viability profiling in RPMI8226 myeloma cells – cell-based, resazurin fluorescence, basal, 24 h, PK04 Diversity Set, profiling panel (AID 1180).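 Note: RPMI8826 multiple myeloma cell line at 5000 cells per well; test concentration not given here.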 The following applies: higher = more signal.
For test [10], the target named is E3 ubiquitin-protein ligase XIAP (Homo sapiens) (UniProt P98170). Description: small molecules binding XIAP protein – biophysical, small-molecule microarray, fluorescence 635 nm, primary screen (AID 1181).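 Note: score merges 667 nm emission and signal to noise over triplicate slides.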 The note with it: higher = more signal.
Chain of E3 ubiquitin-protein ligase XIAP (Homo sapiens) (P98170 whole entry, looked up): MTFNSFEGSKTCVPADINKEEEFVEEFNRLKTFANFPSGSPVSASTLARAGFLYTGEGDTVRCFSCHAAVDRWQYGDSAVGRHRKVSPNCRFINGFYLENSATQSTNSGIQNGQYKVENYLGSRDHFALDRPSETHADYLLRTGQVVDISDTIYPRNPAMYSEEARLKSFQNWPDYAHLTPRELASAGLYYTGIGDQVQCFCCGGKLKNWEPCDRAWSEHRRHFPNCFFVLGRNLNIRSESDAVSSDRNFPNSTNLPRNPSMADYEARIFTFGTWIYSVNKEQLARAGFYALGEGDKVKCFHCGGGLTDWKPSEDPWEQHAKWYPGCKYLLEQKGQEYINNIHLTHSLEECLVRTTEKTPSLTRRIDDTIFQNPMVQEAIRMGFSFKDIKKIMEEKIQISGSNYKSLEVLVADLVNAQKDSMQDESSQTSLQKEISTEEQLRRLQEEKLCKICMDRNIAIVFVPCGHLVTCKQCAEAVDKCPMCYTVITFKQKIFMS

Active and inactive are the calls of the source. Unless noted, the rule behind the calls is not given here.

As to `C=CC[C@@H]1C=C[C@H](ON=C2c3cc(OC)ccc3O[C@H](c3cccc(OC)c3)[C@H]2O)[C@@H](CO)O1`, the z-score is -1.38 in [1]; -0.903 (inactive) in [2]; -1.15 (inactive) in [3]; 0.113 (inactive) in test [5]; -0.7 (inactive) in test [6]; 0.57 (inactive) in test [7]. Further, the z-score is 0.741 (inactive) in test [8] and -1.37 in [9]. Besides, the composite z-score in test [4] is -0.726 (inactive); in [10] it was -0.0834.
Regarding `COc1ccc([Si](C)(C)[C@H]2[C@H](CC(=O)N3CCC[C@H]3CO)O[C@@]3(C(=O)N(Cc4cccc(N5C(=O)COc6ccccc65)c4)c4ccccc43)[C@@H]2C)cc1`, the z-score in test [1] was -0.58; in test [2] it was -1.16 (inactive); in test [3], -0.986 (inactive); in test [5] it was 1.85 (inactive); in test [6] it was -1.74 (inactive); in test [7] it was 1.21 (inactive). Also, the values for the z-score in [8] and in [9] were 1.32 (inactive) and -0.524, respectively. The composite z-score in test [4] is -3.33 (inactive); in test [10] it was -0.0795.
With `COc1ccc([Si](C)(C)[C@@H]2[C@@H](CCO)O[C@]3(C(=O)N(Cc4ccc(NC(C)=O)cc4)c4ccccc43)[C@H]2C)cc1`, the z-score in test [1] is -2.52; in [2], 1.6 (inactive); in test [3], -5.15 (inactive); in test [5], -0.094 (inactive); in [6] it was 3.91 (inactive); in test [7], -0.486 (inactive). Besides, the z-score is -0.937 (inactive) in test [8] and -5.29 in test [9]. The composite z-score is -1.34 (inactive) in [4] and 0.0291 in test [10].
`CCN1C(=O)[C@H]2[C@H]3[C@H](O)[C@H](O)CC(=NOCc4ccccc4)[C@H]3CC[C@H]2C1=O`: the z-score in test [1] was -0.322; in test [2], -0.0753 (inactive); in [3] it was -0.344 (inactive); in test [5] it was 0.164 (inactive); in test [6], -0.889 (inactive); in test [7], 0.114 (inactive). Further, the z-score is 0.293 (inactive) in [8] and -0.855 in [9]. Also, the values for the composite z-score in test [4] and in [10] were -0.422 (inactive) and 0.0785, respectively.
Take `COc1ccc(O[C@H]2C=C[C@@H](c3ccccc3)O[C@@H]2CON=C[C@@H](C)[C@H](OCc2ccccc2)C(C)C)cc1`: the z-score in test [1] was -0.821; in test [2] it was 0.742 (inactive); in test [3] it was -1.69 (inactive); in test [5] it was -0.348 (inactive); in test [6] it was 0.443 (inactive); in test [7], 0.335 (inactive). Also, the figures for the z-score in [8] and in test [9] were 1.01 (inactive) and -0.854, respectively. In addition, the results for the composite z-score in test [4] and in test [10] were -0.896 (inactive) and 0.144, respectively.
As to `CCOC(=O)CCN1C(=O)[C@H]2[C@H]3[C@H](O)[C@H](O)CC(=O)[C@H]3CC[C@H]2C1=O`, the z-score was -0.228 in [1]; -0.329 (inactive) in [2]; 0.552 (inactive) in test [3]; 0.0122 (inactive) in test [5]; -0.336 (inactive) in test [6]; 0.231 (inactive) in [7]. For the same compound, the z-score in [8] is -1.81 (inactive); in [9] it was 0.566. In addition, the composite z-score was -2.85 (inactive) in test [4] and 0.065 in test [10].
For the compound `O=C1[C@H]2[C@H]3[C@H](O)[C@H](O)CC(=NOCc4ccccc4)[C@H]3CC[C@H]2C(=O)N1c1cccc(Oc2ccccc2)c1`, the z-score in test [1] is 1.44; in test [2], -0.47 (inactive); in test [3] it was 0.968 (inactive); in test [5], -0.131 (inactive); in test [6], -0.0244 (inactive); in [7], 0.416 (inactive). Besides, the z-score in test [8] is -0.482 (inactive); in test [9], 0.564. The composite z-score in test [4] was -0.278 (inactive); in [10], -0.193.
Turning to `COCC(=C=CC[C@@H](O)c1ccccc1OCCO)CCO`, the z-score was 0.721 in test [1]; -0.853 (inactive) in test [2]; 0.599 (inactive) in test [3]; 0.0356 (inactive) in test [5]; 0.0502 (inactive) in test [6]; 1.63 (inactive) in [7]. Moreover, the z-score in test [8] was 1.16 (inactive); in [9], 1.42. Besides, the composite z-score in test [4] was -1.59 (inactive); in test [10], 0.326.
`CC(C)(C)N1C(=O)[C@H]2[C@H]3[C@H](O)[C@H](O)CC(=NO[C@@H]4O[C@H](CO)[C@@H](O)[C@H](O)[C@H]4O)[C@@H]3CC[C@H]2C1=O`: the z-score is -0.332 in [1]; -0.597 (inactive) in [2]; -0.236 (inactive) in [3]; 0.0821 (inactive) in test [5]; -0.471 (inactive) in test [6]; 0.398 (inactive) in test [7]. In addition, the z-score was 0.441 (inactive) in [8] and -0.449 in [9]. Also, the composite z-score in [4] is 0.0902 (inactive); in test [10], 0.144.
For `CN(C)CCCNC(=O)[C@@H]1c2ccccc2C(=O)N(Cc2ccccc2)[C@H]1c1ccc(CO)cc1`, the z-score in [1] was -0.309; in test [2] it was 0.0396 (inactive); in [3], 0.499 (inactive); in [5], -0.233 (inactive); in test [6], 0.075 (inactive); in test [7], -0.0194 (inactive). The figures for the z-score in [8] and in test [9] were -0.136 (inactive) and 0.791, respectively. For the same compound, the composite z-score was -0.303 (inactive) in [4] and -0.0926 in [10].
`COC(=O)[C@@]1(Cc2ccc(F)cc2)[C@H]2c3cc(C(=O)N(C)C)n(Cc4ccc(OC)c(OC)c4)c3C[C@H]2CN1C(=O)c1ccccc1`: the z-score was -1.05 in test [1]; -0.0211 (inactive) in test [2]; -1.8 (inactive) in [3]; 3.14 (inactive) in [5]; 0.348 (inactive) in test [6]; -0.252 (inactive) in test [7]. Also, the z-score in test [8] is -1.45 (inactive); in test [9] it was -0.484. Besides, the composite z-score in test [4] is -3.71 (inactive); in [10], 0.276.
Regarding `Cc1cc2c(nc1C)CCCN2CC(C)ON=C1[C@H]2CCn3c(=O)n(-c4ccccc4)c(=O)n3[C@H]2[C@H](O)[C@@H]2O[C@H]12` (stereo not given in full), the z-score in test [1] is -0.942; in test [2] it was -0.286 (inactive); in [3], -0.222 (inactive); in [5], 0.381 (inactive); in test [6], -0.488 (inactive); in test [7], -1.05 (inactive). In addition, the values for the z-score in test [8] and in test [9] were -1.98 (inactive) and -0.745, respectively. In addition, the composite z-score in test [4] is -0.153 (inactive); in test [10], 0.0483.
